An excerpt weighted towards active compounds, which were near 12% of everything screened.
Sfp PPTase inh: qHTS Assay for Inhibitors of Bacillus subtilis Sfp phosphopantetheinyl transferase (PPTase). Potency, µM, without a hit: largest response in the series, negative = inhibition, hits mostly inhibitors. AID 1490, 2009. Biochemical Sfp PPTase activity, qHTS. actives 3.5% (n = 310,000). 4'-phosphopantetheinyl transferase ffp (Bacillus subtilis), Q9F4F7;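 note: the enzyme is Sfp with the accession as filed and its product quenches rhodamine fluorescence; 0% = enzyme reaction without inhibitor and -100% = no enzyme wells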
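After 15 min at room temperature with compound, 15 nM Sfp received 5 uM rhodamine-CoA plus 12.5 uM BHQ-2-ybbR (50 mM Hepes pH 7.6, 10 mM MgCl2). Rate came from the fluorescence difference over 30 min, ex 525/em 598 nm.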
G9a block: qHTS Assay for Inhibitors of Histone Lysine Methyltransferase G9a; Histone-lysine N-methyltransferase EHMT2 (Homo sapiens), Q96KQ7; G9a H3K9 monomethylation, AlphaScreen, 2 h; Potency, µM (titrated, usually from 102 µM), for inactives: top-dose activity, negative = inhibition, most hits filed as inhibitors; actives 8.8% (n = 350,000); note: % is set by controls: 0 for no effect and ±100 for the full control effect; nearly all actives have a fitted effect of over 75% in size
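Step 1: enzyme (final 20 nM) with compound, 15 min RT. Step 2: substrate peptide 500 nM and SAM 20 uM, 2 h RT. Step 3: anti-H3K9me1 antibody and AlphaScreen beads, 10 min, then plate read.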
HP1b chromo inh: HTS for Inhibitors of HP1-beta Chromodomain Interactions with Methylated Histone Tails; Potency, µM (highest dose often 114 µM), without a hit: at the highest dose activity change, negative = inhibition, usual class: inhibitors; actives 0.56% (n = 390,000); Chromobox protein homolog 1 (Homo sapiens), P83916; AlphaScreen HP1-beta / biotin-H3K9me3 peptide binding; note: nearly all actives have a fitted effect of over 70% in size
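AlphaScreen: HP1-beta (50 nM) preformed 30 min with biotin-H3(1-18)K9me3 peptide (50 nM) in PBS pH 7.4, 0.01% Tween-20. Compound added for 30 min at RT, then streptavidin donor/nickel chelate acceptor beads (10 ug/mL) for 30 min.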
BAZ2B block: qHTS Assay for Inhibitors of BAZ2B | Potency, µM (highest dose often 114 µM), inactives show at the highest dose activity change, negative = inhibition, most hits filed as inhibitors | actives 4.4% (n = 360,000) | AlphaScreen BAZ2B-H3K14Ac peptide displacement; note: % is set by controls: 0 for no effect and ±100 for the full control effect; nearly all actives have a fitted effect of over 60% in size
Target sequence (Q9UIF8 whole entry, looked up): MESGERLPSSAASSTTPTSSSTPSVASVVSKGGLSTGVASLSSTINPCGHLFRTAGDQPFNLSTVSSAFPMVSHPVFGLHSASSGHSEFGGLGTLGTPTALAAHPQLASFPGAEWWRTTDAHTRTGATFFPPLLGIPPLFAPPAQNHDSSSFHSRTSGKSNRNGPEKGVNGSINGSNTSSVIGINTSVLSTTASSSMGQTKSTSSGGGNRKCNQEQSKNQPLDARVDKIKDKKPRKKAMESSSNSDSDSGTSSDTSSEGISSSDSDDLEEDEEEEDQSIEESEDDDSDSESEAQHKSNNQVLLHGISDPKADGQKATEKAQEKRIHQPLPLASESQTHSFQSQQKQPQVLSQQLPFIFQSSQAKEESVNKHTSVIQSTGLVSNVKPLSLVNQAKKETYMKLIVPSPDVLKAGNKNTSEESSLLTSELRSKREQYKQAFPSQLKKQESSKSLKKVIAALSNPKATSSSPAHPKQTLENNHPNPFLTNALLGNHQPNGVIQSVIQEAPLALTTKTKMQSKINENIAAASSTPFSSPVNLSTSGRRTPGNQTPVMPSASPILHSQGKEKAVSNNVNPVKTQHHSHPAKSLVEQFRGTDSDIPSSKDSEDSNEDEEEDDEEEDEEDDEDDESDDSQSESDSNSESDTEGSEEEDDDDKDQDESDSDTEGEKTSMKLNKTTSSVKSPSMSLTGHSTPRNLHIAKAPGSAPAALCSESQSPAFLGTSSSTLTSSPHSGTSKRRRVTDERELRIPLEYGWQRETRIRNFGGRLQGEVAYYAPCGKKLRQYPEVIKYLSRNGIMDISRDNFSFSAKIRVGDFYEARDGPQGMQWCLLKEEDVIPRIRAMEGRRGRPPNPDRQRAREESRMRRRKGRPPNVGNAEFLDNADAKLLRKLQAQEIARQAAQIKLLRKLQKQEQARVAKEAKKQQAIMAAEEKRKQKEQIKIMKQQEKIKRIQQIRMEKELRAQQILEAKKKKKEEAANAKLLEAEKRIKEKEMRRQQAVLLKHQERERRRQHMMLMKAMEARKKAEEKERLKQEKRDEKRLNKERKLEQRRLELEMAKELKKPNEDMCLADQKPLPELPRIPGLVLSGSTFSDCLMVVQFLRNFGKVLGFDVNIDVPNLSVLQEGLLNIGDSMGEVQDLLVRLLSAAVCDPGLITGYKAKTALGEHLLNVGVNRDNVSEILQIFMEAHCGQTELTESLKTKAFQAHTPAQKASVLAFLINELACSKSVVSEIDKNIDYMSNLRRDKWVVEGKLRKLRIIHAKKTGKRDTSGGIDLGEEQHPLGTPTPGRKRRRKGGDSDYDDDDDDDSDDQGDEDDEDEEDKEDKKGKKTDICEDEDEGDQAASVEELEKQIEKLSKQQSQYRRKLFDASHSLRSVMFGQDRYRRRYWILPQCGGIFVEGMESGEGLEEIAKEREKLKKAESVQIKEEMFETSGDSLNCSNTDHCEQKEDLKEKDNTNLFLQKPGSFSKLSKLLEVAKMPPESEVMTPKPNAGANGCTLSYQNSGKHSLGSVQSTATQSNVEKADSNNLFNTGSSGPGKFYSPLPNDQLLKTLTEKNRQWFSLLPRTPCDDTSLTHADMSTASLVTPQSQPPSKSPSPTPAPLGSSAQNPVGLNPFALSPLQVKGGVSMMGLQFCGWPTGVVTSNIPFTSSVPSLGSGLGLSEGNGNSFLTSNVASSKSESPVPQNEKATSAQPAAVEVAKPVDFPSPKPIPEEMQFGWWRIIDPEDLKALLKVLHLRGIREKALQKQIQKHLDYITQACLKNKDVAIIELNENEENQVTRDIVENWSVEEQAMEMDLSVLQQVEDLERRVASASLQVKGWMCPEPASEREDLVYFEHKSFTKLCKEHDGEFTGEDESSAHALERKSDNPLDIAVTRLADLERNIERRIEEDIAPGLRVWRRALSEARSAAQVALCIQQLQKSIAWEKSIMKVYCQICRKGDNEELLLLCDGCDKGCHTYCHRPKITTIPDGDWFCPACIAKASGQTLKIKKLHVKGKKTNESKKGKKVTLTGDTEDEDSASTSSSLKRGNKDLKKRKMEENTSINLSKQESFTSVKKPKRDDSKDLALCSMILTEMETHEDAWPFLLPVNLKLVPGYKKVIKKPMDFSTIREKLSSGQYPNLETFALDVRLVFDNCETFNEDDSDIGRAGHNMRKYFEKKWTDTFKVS
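AlphaScreen displacement of biotin-H3(5-23)K14Ac peptide (50 nM final) from BAZ2B (50 nM final) in PBS pH 7.4, 0.01% Tween-20; complex preformed 30 min RT, then compounds (top 110 uM) 30 min RT, beads 20 min dark.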
L3MBTL1 block: qHTS Assay for the Inhibitors of L3MBTL1. Lethal(3)malignant brain tumor-like protein 1 (Homo sapiens), Q9Y468. Potency, µM (titrated, usually from 57.1 µM), for inactives: top-dose activity, negative = inhibition, actives largely listed as inhibitors. AID 485360, 2010. actives 0.66% (n = 230,000). AlphaScreen L3MBTL1–H3K9me1 peptide binding; note: % is set by controls: 0 for no effect and ±100 for the full control effect; nearly all actives have a fitted effect of over 60% in size
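L3MBTL1 (50 nM) pre-complexed 30 min with biotinylated H3(1-15)K9me1 peptide (75 nM), then compounds added for 30 min at room temperature; AlphaScreen streptavidin donor/nickel chelate acceptor beads (10 ug/mL final) read after 30 min dark incubation.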
JMJD2A Tudor: qHTS Assay for Inhibitors of JMJD2A-Tudor Domain; AlphaScreen JMJD2A-Tudor / H3K4me3 peptide binding; Potency, µM (top dose mostly 114 µM), inactives show top-dose activity change, negative = inhibition, actives largely listed as inhibitors; actives 4.4% (n = 390,000); note: % is set by controls: 0 for no effect and ±100 for the full control effect; nearly all actives have a fitted effect of over 50% in size
Numbers without * were called inactive; [ ] = another dose, or the depositor's remark. Calls come from the whole dose curve; as a rule, active = well fitted curve in the direction sought with a large enough effect; inconclusive = small, poorly fitted or top-dose-only effect, or another doubt; inactive = no such curve, though single readings can be large; an effect the other way counts as inactive or inconclusive. Potency is the fitted concentration of half-maximal effect.

Cc1c(NC(=S)N/C(=N/S(=O)(=O)c2ccccc2)c2ccccc2)c(=O)n(-c2ccccc2)n1C was read as Sfp PPTase inh -10%, G9a block inconclusive, HP1b chromo inh 1%, BAZ2B block -3% and JMJD2A Tudor -18%.
CC1=C(C(=O)Nc2cccc(C(F)(F)F)c2)C2(CCCCC2)OC1=O was read as G9a block -6%[59 µM], HP1b chromo inh 9%, BAZ2B block -9% and JMJD2A Tudor -18%.
Cc1ccccc1N(C)S(=O)(=O)c1nnc(NC(=O)C(C)C)s1 was read as G9a block inconclusive, HP1b chromo inh -14%, BAZ2B block inconclusive and JMJD2A Tudor inconclusive.
For O=c1cc[nH]c2c1ccc1c(=O)cc[nH]c12 the results were Sfp PPTase inh 3%, G9a block 45µM*, HP1b chromo inh 14%, BAZ2B block -26% and JMJD2A Tudor inconclusive.
For O=C(CN1CCN(c2ccc(F)cc2)CC1)Nc1ccccc1C(=O)NCCc1ccccc1 the results were G9a block 10%[12.7 µM], HP1b chromo inh 12%, BAZ2B block inconclusive, L3MBTL1 block -11% and JMJD2A Tudor -28%.
For CCOC(=O)c1c(NC(=O)/C=C/c2ccc(C)cc2)sc2c1CCCC2 the results were G9a block 23%[59 µM], HP1b chromo inh 56%, BAZ2B block 16% and JMJD2A Tudor 8%.
COc1cccc(N2C(=O)CC(Nc3ccc(N4CCOCC4)cc3)C2=O)c1 (stereo not drawn) was read as Sfp PPTase inh inconclusive, G9a block 0%[59 µM], HP1b chromo inh -12%, BAZ2B block -6%, L3MBTL1 block -2% and JMJD2A Tudor inconclusive.
For O=C(c1cc(-c2ccccc2)n[nH]1)N1CCc2c([nH]c3ccccc23)C1c1ccccn1 (stereo not drawn) the results were Sfp PPTase inh 7%, G9a block inconclusive, HP1b chromo inh -6%, BAZ2B block -37%, L3MBTL1 block inconclusive and JMJD2A Tudor inconclusive.
For CC(C)(C)C(=O)Cn1c(=O)n(-c2ccccc2)c(=O)c2c3c(sc21)CCC3 the results were G9a block -32%[59 µM], HP1b chromo inh 17%, BAZ2B block -11% and JMJD2A Tudor -10%.
Screening O=C(NCCc1ccc(Cl)cc1)c1cccnc1 returned Sfp PPTase inh -2%, G9a block 56µM*, HP1b chromo inh 28%, BAZ2B block inconclusive and JMJD2A Tudor -20%.
O=C(COc1ccccc1)NNC1=NS(=O)(=O)c2ccccc21 was read as Sfp PPTase inh 6%, G9a block 45µM*, HP1b chromo inh 37%, L3MBTL1 block 7% and JMJD2A Tudor -11%.
`CCc1ccc(-n2nc3ccc(NC(=O)c4ccc5c(c4)OCO5)cc3n2)cc1` gave Sfp PPTase inh 15%, G9a block inconclusive, HP1b chromo inh 35%, BAZ2B block inconclusive and JMJD2A Tudor 7%.
Cc1nc(S(=O)(=O)N2CCOCC2)c(C#N)c(C)c1Cl was read as Sfp PPTase inh 8%, G9a block 81%[59 µM], HP1b chromo inh 2%, BAZ2B block -25%, L3MBTL1 block 0% and JMJD2A Tudor 79µM*.
For CCSC1=NC(C)(C)C=C(/C=C/c2ccc(Cl)cc2Cl)N1 the results were Sfp PPTase inh inconclusive, G9a block 50µM*, HP1b chromo inh -17%, BAZ2B block -7% and JMJD2A Tudor -29%.
For Cc1cccc(NNC(=O)C2CCC2)c1 the results were Sfp PPTase inh 17%, G9a block 32µM*, HP1b chromo inh 60%, BAZ2B block 1%, L3MBTL1 block 4% and JMJD2A Tudor 3%.
C=CCc1cc(C)ccc1OCCOCCN1CCN(C)CC1 was read as Sfp PPTase inh 79µM*, G9a block 14µM*, HP1b chromo inh inconclusive, BAZ2B block 50µM*, L3MBTL1 block -14% and JMJD2A Tudor 7.9µM*.
O=C(O)c1ccc(/C=N/NC(=O)C2CC2(c2ccccc2)c2ccccc2)cc1 (stereo not drawn) was read as Sfp PPTase inh 11%, G9a block 1%, BAZ2B block -25% and L3MBTL1 block 5%.
c1ccc(Cc2nnc3sc(-c4ccccn4)nn23)cc1 was read as Sfp PPTase inh inconclusive, G9a block inconclusive, HP1b chromo inh -33%, BAZ2B block 5%, L3MBTL1 block 10% and JMJD2A Tudor -15%.
COc1ccc(N2CCN(C(=O)C(=O)c3c(C)n(C)c4ccccc34)CC2)cc1 was read as Sfp PPTase inh 4%, G9a block 5µM*, HP1b chromo inh -18%, BAZ2B block inconclusive, L3MBTL1 block 5% and JMJD2A Tudor inconclusive.
Screening CCC1(c2ccccc2)NC(=O)N(CC(=O)NCCN2C(=O)S/C(=C\c3cccnc3)C2=O)C1=O (stereo not drawn) returned G9a block inconclusive, HP1b chromo inh 16%, BAZ2B block -28%, L3MBTL1 block -10% and JMJD2A Tudor -10%.
`Cc1cc(C)n(Cc2ccccc2Cl)n1` gave Sfp PPTase inh 7%, G9a block 3%[59 µM], HP1b chromo inh 75%, BAZ2B block 6%, L3MBTL1 block -3% and JMJD2A Tudor -6%.
O=C(NNc1c2ccccc2nc2ccccc12)c1ccccc1O was read as Sfp PPTase inh inconclusive, G9a block inconclusive, HP1b chromo inh -8%, BAZ2B block 7.9µM*, L3MBTL1 block -26% and JMJD2A Tudor inconclusive.
For O=C(O)c1cccc(NC(=S)N/N=C/c2ccccc2OCc2cccc(Br)c2)c1 the results were Sfp PPTase inh inconclusive, G9a block 45µM*, HP1b chromo inh inconclusive, BAZ2B block 45µM*, L3MBTL1 block -11% and JMJD2A Tudor 50µM*.
`Cc1ccc(-c2nnc(Nc3ccc(Br)cc3)c3ccccc23)cc1S(=O)(=O)NCC1CCCO1` (stereo not drawn) gave G9a block -1%[59 µM], HP1b chromo inh 8%, BAZ2B block 0% and JMJD2A Tudor -23%.
For OCC[C@@H]1C[C@H](O)[C@@H](O)[C@@]2(CCc3ccccc3O2)O1 the results were Sfp PPTase inh 9%, G9a block 79µM*, HP1b chromo inh 56%, BAZ2B block -24%, L3MBTL1 block -6% and JMJD2A Tudor -16%.
`CS(=O)(=O)c1sc2nc(-c3cccs3)cc(-c3ccccc3)c2c1N` gave Sfp PPTase inh 10µM*, G9a block inconclusive, HP1b chromo inh 45%, BAZ2B block inconclusive and JMJD2A Tudor 89µM*.

Bioassay records from PubChem BioAssay.
